# Measured values: PubChem BioAssay (NCI)
# Several values for one entry are separate records, joined by “and”; a condition that tells them apart may be missing. Equal values may be shown once. This is part of a sample that, as a whole, favours compounds with a hit. Of some 83,000 tested, about 20% had one in any assay.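 Activity criterion: percent growth below 10, measured after cells in 96-well plates were exposed to a single compound concentration for 48 hours.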 Activity calls are given as the source filed them.
# Experiments:
# Assay in all cases: NCI-60 one-dose screen, 48 h (100 = growth as untreated, 0 = no growth, -100 = all killed)
# Conditions in all cases: 10 µM unless noted
# T-47D breast = tested on: T-47D breast
# BT-549 breast = tested on: BT-549 breast
# MDA-MB-435 melanoma = tested on: MDA-MB-435 melanoma
# SW-620 colon = tested on: SW-620 colon
# MCF7 breast = tested on: MCF7 breast
# HCT-116 colon = tested on: HCT-116 colon
# HCC-2998 colon = tested on: HCC-2998 colon
# KM12 colon = tested on: KM12 colon
Structure (SMILES),growth (T-47D breast),growth (BT-549 breast),growth (MDA-MB-435 melanoma),growth (SW-620 colon),growth (MCF7 breast),growth (HCT-116 colon),growth (HCC-2998 colon),growth (KM12 colon)
N#Cc1c(N)nc2c(c(-c3ccc(Cl)cc3)nn2-c2ccccc2)c1C#N,97.4% [100 µM] (inactive),94.2% [100 µM] (inactive),104% [100 µM] (inactive),107% [100 µM] (inactive),97.1% [100 µM] (inactive),94.7% [100 µM] (inactive),111% [100 µM] (inactive),103% [100 µM] (inactive)
CCOC(=O)C1=CC(=O)CC(C)(C)O1,110% (inactive) and 107% (inactive),99.2% (inactive) and 117% (inactive),119% (inactive) and 111% (inactive),96.5% (inactive) and 105% (inactive),109% (inactive),96.8% (inactive) and 110% (inactive),102% (inactive) and 108% (inactive),107% (inactive) and 76.9% (inactive)
O=C1C(=O)c2ccccc2C(O)=C1CC=C(Cl)Cl,80.8% (inactive) and 69% (inactive),63% (inactive) and 71.6% (inactive),43.8% (inactive) and 52.5% (inactive),50.1% (inactive) and 52.6% (inactive),37.9% (inactive) and 44.7% (inactive),27.9% (inactive) and 40% (inactive),61.8% (inactive) and 64.4% (inactive),48.1% (inactive) and 45.8% (inactive)
CC(=O)Nc1ccc(OC(C)=O)cc1,78.1% (inactive) and 103% (inactive),11.9% (inactive) and 103% (inactive),-29.5% (active) and 107% (inactive),26% (inactive) and 94.2% (inactive),91.8% (inactive),-14.7% (active) and 104% (inactive),-28.8% (active) and 112% (inactive),2.42% (active) and 112% (inactive)
CCCCOC1NC(=O)NC(=O)C1(F)C(=O)OCC (stereo unspecified),80.5% (inactive) and 74.7% (inactive),57.3% (inactive) and 59.5% (inactive),56.9% (inactive) and 53.4% (inactive),94.6% (inactive) and 76.7% (inactive),46.6% (inactive) and 27.8% (inactive),64.5% (inactive) and 43.6% (inactive),45.5% (inactive) and 26.1% (inactive),60.2% (inactive) and 49.4% (inactive)
Cc1ccc(NC(=S)N/C=C(\c2ccccc2)S(=O)Cc2ccccc2)c(C)c1 (stereo unspecified),77.4% (inactive),99.3% (inactive),97.9% (inactive),98% (inactive),90.3% (inactive),100% (inactive),105% (inactive),102% (inactive)
OCc1ccccc1F,95.9% (inactive),82.4% (inactive),97.6% (inactive),58% (inactive),72.2% (inactive),58.2% (inactive),93.2% (inactive),107% (inactive)
CC1CC(O)CC(C)(C)C1.CC1CC(O)CC(C)(C)C1.CC1CC(O)CC(C)(C)C1.CC1CC(O)CC(C)(C)C1.[Ti] (stereo unspecified),92.7% (inactive),111% (inactive),99.6% (inactive),99.8% (inactive),99.8% (inactive),99.5% (inactive),110% (inactive),103% (inactive)
CCOC(=O)C1=C(C)NC(C)=C(C(=O)OCC)C1,90.1% (inactive) and 116% (inactive),110% (inactive) and 93.7% (inactive),95.4% (inactive) and 97.6% (inactive),91.9% (inactive) and 96.9% (inactive),,140% (inactive) and 87.3% (inactive),114% (inactive) and 87.1% (inactive),96.8% (inactive) and 113% (inactive)
CCc1ccccc1-n1[nH]c(C)c(C=N)c1=O,126% (inactive),108% (inactive),104% (inactive),106% (inactive),,120% (inactive),118% (inactive),102% (inactive)
CCn1c2ccc(N(C)C)cc2c2cc(N(C)C)ccc21,88.2% (inactive),96.6% (inactive),111% (inactive),96.2% (inactive),,101% (inactive),99.2% (inactive),92.8% (inactive)
CC1(CO)CCCC1NCCNC1CCCC1(C)CO (stereo unspecified),97.8% (inactive) and 106% (inactive),98.7% (inactive) and 113% (inactive),98.4% (inactive) and 102% (inactive),104% (inactive) and 101% (inactive),,88.6% (inactive) and 102% (inactive),99.4% (inactive) and 118% (inactive),
COc1ccccc1OCC(O)CO (stereo unspecified),91.4% (inactive) and 105% (inactive),107% (inactive),76.7% (inactive) and 96.1% (inactive),,94.1% (inactive) and 105% (inactive),106% (inactive) and 102% (inactive),95% (inactive) and 86.1% (inactive),
CCCCCCC(C)CC1=C(O)c2ccccc2C(=O)C1=O (stereo unspecified),72.9% (inactive),49% (inactive),42.7% (inactive),35.4% (inactive),25.9% (inactive),23.6% (inactive),54.9% (inactive),41.2% (inactive)
O=C1Cc2ccccc2C(=O)N1,71.1% (inactive),101% (inactive),99.4% (inactive),56.6% (inactive),,6.29% (active),103% (inactive),102% (inactive)
NCCCCCC(=O)O,101% (inactive) [middle of 4 runs],98.5% (inactive) and 107% (inactive) and 112% (inactive),105% (inactive) [middle of 4 runs],109% (inactive) and 98.2% (inactive) and 107% (inactive),105% (inactive) [middle of 4 runs],,,114% (inactive) [middle of 4 runs]
CC(C)(C)OC(=O)c1ccc(NCc2cc(O)ccc2O)cc1,-67.5% (active),-17.6% (active),20% (inactive),18.9% (inactive),,36.2% (inactive),113% (inactive),8.14% (active)
CCOC(=O)c1ccc(N2C(=O)C(Cl)(c3ccccc3)C2c2ccco2)cc1 (stereo unspecified),30.4% (inactive),76.5% (inactive),93.4% (inactive),77.6% (inactive),,54% (inactive),95.8% (inactive),83.5% (inactive)
O=C1C=CC(=O)N1Cc1ccco1,91.7% (inactive),100% (inactive),95.8% (inactive),58.4% (inactive),,52.5% (inactive),101% (inactive),103% (inactive)
CC(=O)C[n+]1ccccc1Sc1ccc(Cl)cc1,84.8% (inactive),30% (inactive),78% (inactive),,65% (inactive),81.5% (inactive),128% (inactive),
COC1C(OC(N)=O)C(O)C(Oc2ccc3c(O)c(NC(=O)c4ccc(O)c(CC=C(C)C)c4)c(=O)oc3c2C)OC1(C)C (stereo unspecified),106% (inactive) and 94.8% (inactive),112% (inactive) and 97.8% (inactive),98.6% (inactive) and 98.8% (inactive),104% (inactive) and 92.7% (inactive),,96.8% (inactive) and 101% (inactive),107% (inactive) and 96.6% (inactive),110% (inactive) and 101% (inactive)
N#CC(=S)Nc1ccc(Cl)c(Cl)c1,13.2% (inactive),-4.25% (active),6.5% (active),19.6% (inactive),,4.91% (active),20.2% (inactive),
Cc1cc(O)c(C(C)C)cc1N=O,82.5% (inactive) and 90.9% (inactive),114% (inactive) and 95.9% (inactive),99.5% (inactive) and 117% (inactive),123% (inactive) and 104% (inactive),,94.4% (inactive) and 93.8% (inactive),98.1% (inactive) and 102% (inactive),
O=c1[nH]c(=S)[nH]n1C(=S)n1[nH]c(=S)[nH]c1=O,92% (inactive),108% (inactive),110% (inactive),98.5% (inactive),91.8% (inactive),102% (inactive),99.6% (inactive),98.4% (inactive)
C#CCOC(=O)C(N)CS (stereo unspecified),119% (inactive),108% (inactive),96.6% (inactive),97.1% (inactive),,101% (inactive),107% (inactive),102% (inactive)
CC(C)(C)C1=CC(=O)C(C(C)(C)C)=CC1=O,79.2% (inactive) and 112% (inactive),91.7% (inactive) and 110% (inactive),97.8% (inactive) and 110% (inactive),106% (inactive) and 104% (inactive),,88.5% (inactive) and 105% (inactive),94.4% (inactive) and 101% (inactive),110% (inactive)
C/C=C/C(=O)OCCCCCCCCCCCC,90.8% (inactive),97% (inactive),115% (inactive),111% (inactive),102% (inactive),88.5% (inactive),130% (inactive),105% (inactive)
CN(C)CC(CN(C)C)C(O)c1ccccc1 (stereo unspecified),95.2% (inactive),101% (inactive),112% (inactive),111% (inactive),,101% (inactive),111% (inactive),102% (inactive)
